The panel holds about 83,000 compounds, 20% with a hit somewhere; the sample as a whole holds those more often.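 Testing used 96-well plates and a 48-hour single-concentration exposure. Example: -40 means 40% of the starting cells died.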 Unmarked numbers belong to inactive results. The source made the active and inactive calls. How the source made its calls: active means growth percent below 10; inactive means the rest.
tested on: NCI-H322M lung; assay: NCI-60 one-dose screen, 48 h (100 = growth as untreated, 0 = no growth, -100 = all killed); details: 10 µM unless noted

| Structure (SMILES) | growth |
| --- | --- |
| O=C(Nc1cccc(-n2cc(-c3ccncc3)c(-c3ccc(O)c(Cl)c3)n2)c1)Nc1ccc(Cl)c(C(F)(F)F)c1 | -17.7% (active) |
| CCOc1ccccc1C(=O)OCC(=O)Nc1cccc(S(=O)(=O)N(C)C)c1 | 124% |
| Cn1c(N)c(N=O)c(=O)[nH]c1=O | 112% |
| Cc1nn(-c2ccc(Br)cc2)c2nc3c(nc12)C(=O)C(=O)c1ccccc1-3 | 104% |
| Cc1nn(-c2ccccc2)c2nc(Cl)c(/C=C/C(=O)c3ccccc3)c(-c3ccccc3)c12 | 105% |
| S=C(Nc1ccc(C2=NCCN2)cc1)Nc1ccc(C2=NCCN2)cc1 | 117% |
| COc1ccc(C(=O)/C=C/c2c(Cl)nc3c(c(C)nn3-c3ccccc3)c2-c2ccc(Br)cc2)cc1 | 109% |
| O=C1c2ccccc2-c2c1nc1ccccc1[n+]2[O-] | 97% |
| Cc1c(C(N)=O)sc2c1c(=O)n(Cc1ccccc1)c1nnc(S(=O)(=O)CC(=O)Nc3ccc(Cl)cc3)n21 | 34.8% |
| OCCOc1c(Cl)cc(Cl)cc1Cl | 114% |
| O=C1Nc2ccc(F)cc2/C1=C/c1nc(-c2ccc(F)cc2)n2ccccc12 | 124% |
| CCOC(=O)C(C(C)=O)c1nc2sc3cc(Cl)ccc3n2c(=N)c1C#N (stereo unspecified) | 105% |
| Cc1nn(-c2ccc(Cl)cc2)c2nc3c(nc12)c(=O)oc1ccccc13 | 116% |
| Cc1nn(-c2ccccc2)c2ncc3c(c12)C(=O)N(Cc1ccccc1)C3=O | 58.6% |
| OC(CCC(O)(c1ccccc1)c1ccccc1)(c1ccccc1)c1ccccc1 | 102% |
| S=C(c1ccccc1)N1CCN(c2cccc(Cl)c2)CC1 | 104% |
| COc1cc(OC)c2cc(C(=O)O)c(=O)oc2c1 | 79.8% |
| Cc1c(C(N)=O)sc2ncn(Cc3ccccc3)c(=O)c12 | 79% |
| O=C1CN(CO)C(=O)CN1CO | 100% |

| Structure (SMILES) | growth |
| --- | --- |
| O=C(COC(=O)[C@H](C[Se][Se]C[C@H](NC(=O)c1ccc(Br)cc1F)C(=O)OCC(=O)c1ccc(F)cc1)NC(=O)c1ccc(Br)cc1F)c1ccc(F)cc1 | -23.2% (active) |
| CCOC(=O)C1C(=O)OC2CCCCC21 (stereo unspecified) | 113% |
| COC(=O)[C@]1(CCSC)N[C@H](c2cn(-c3ccccc3)nc2C)[C@@H]2C(=O)N(c3ccccc3)C(=O)[C@@H]21 | 115% |
| Cc1c(C(N)=O)sc2c1c(=O)n(Cc1ccccc1)c1nnc(SCC(=O)Nc3ccc(Cl)cc3)n21 | 28.9% |
| O=C1OC(c2ccc(-c3ccccc3)cc2)=C/C1=C/c1cccs1 | 99.7% |
| Oc1ccccc1/C=N\Nc1ccccc1 | 59.9% |
| CCCCn1c(Cc2ccc(Cl)cc2)nc2cc(OC)c(OC)cc2c1=O | 97.3% |
| Cn1[nH]cc(/C=N/C(N)=O)c1=O | 124% |
| Cc1[nH]n(C(N)=S)c(=O)c1N=Nc1ccc(F)c(Cl)c1 | 110% |
| CCSc1nnc2n(Cc3ccccc3)c(=O)c3c(C)c(C(N)=O)sc3n12 | 102% |
| Cc1cc(C)c(OC(=O)CSc2nc3ccccc3c(=O)n2CCc2ccccc2)cc1C | 89.3% |
| NC(=O)SCC(=O)Nc1ccccc1-c1ccccc1 | 106% |
| Cc1nn(-c2ccc(Cl)cc2)c2nc3c(nc12)C(=O)C(=O)c1ccccc1-3 | 65.1% |
| O=C(c1ccccc1)c1ccccc1Cl | 108% |
| COc1cc(OC)c2sc(-c3ccc(-n4cncc4-c4ccc(N)cc4)cc3)nc2c1 | 84.7% |
| O=C(CSc1nc2c(n1Nc1ccccc1)-c1ccccc1SC2)Nc1nc(-c2ccc(Cl)cc2)cs1 | 91.1% |
| CN=C(NC)N/N=C(C)\C=N\NC(=NC)NC | 107% |
| OC(Cc1cccnc1)c1ccccc1 (stereo unspecified) | 95.9% |
| N#Cc1c(N2CCOCC2)nc2sc3cc(Cl)ccc3n2c1=N | 117% |

tested on: HOP-62 NSCLC; assay: as above; details: 10 µM unless noted

| Structure (SMILES) | growth |
| --- | --- |
| O=C(Nc1cccc(-n2cc(-c3ccncc3)c(-c3ccc(O)c(Cl)c3)n2)c1)Nc1ccc(Cl)c(C(F)(F)F)c1 | 4.91% (active) |
| CCOc1ccccc1C(=O)OCC(=O)Nc1cccc(S(=O)(=O)N(C)C)c1 | 94.2% |
| Cn1c(N)c(N=O)c(=O)[nH]c1=O | 103% |
| Cc1nn(-c2ccc(Br)cc2)c2nc3c(nc12)C(=O)C(=O)c1ccccc1-3 | 91.7% |
| Cc1nn(-c2ccccc2)c2nc(Cl)c(/C=C/C(=O)c3ccccc3)c(-c3ccccc3)c12 | 114% |
| S=C(Nc1ccc(C2=NCCN2)cc1)Nc1ccc(C2=NCCN2)cc1 | 99.6% |
| COc1ccc(C(=O)/C=C/c2c(Cl)nc3c(c(C)nn3-c3ccccc3)c2-c2ccc(Br)cc2)cc1 | 104% |
| O=C1c2ccccc2-c2c1nc1ccccc1[n+]2[O-] | 102% |
| Cc1c(C(N)=O)sc2c1c(=O)n(Cc1ccccc1)c1nnc(S(=O)(=O)CC(=O)Nc3ccc(Cl)cc3)n21 | -26.9% (active) |
| OCCOc1c(Cl)cc(Cl)cc1Cl | 108% |
| O=C1Nc2ccc(F)cc2/C1=C/c1nc(-c2ccc(F)cc2)n2ccccc12 | 96.4% |
| CCOC(=O)C(C(C)=O)c1nc2sc3cc(Cl)ccc3n2c(=N)c1C#N (stereo unspecified) | 102% |
| Cc1nn(-c2ccc(Cl)cc2)c2nc3c(nc12)c(=O)oc1ccccc13 | 107% |
| Cc1nn(-c2ccccc2)c2ncc3c(c12)C(=O)N(Cc1ccccc1)C3=O | 1.26% (active) |
| OC(CCC(O)(c1ccccc1)c1ccccc1)(c1ccccc1)c1ccccc1 | 114% |
| S=C(c1ccccc1)N1CCN(c2cccc(Cl)c2)CC1 | 102% |
| COc1cc(OC)c2cc(C(=O)O)c(=O)oc2c1 | 103% |
| Cc1c(C(N)=O)sc2ncn(Cc3ccccc3)c(=O)c12 | 95.4% |
| O=C1CN(CO)C(=O)CN1CO | 106% |

| Structure (SMILES) | growth |
| --- | --- |
| O=C(COC(=O)[C@H](C[Se][Se]C[C@H](NC(=O)c1ccc(Br)cc1F)C(=O)OCC(=O)c1ccc(F)cc1)NC(=O)c1ccc(Br)cc1F)c1ccc(F)cc1 | -6.31% (active) |
| CCOC(=O)C1C(=O)OC2CCCCC21 (stereo unspecified) | 127% |
| COC(=O)[C@]1(CCSC)N[C@H](c2cn(-c3ccccc3)nc2C)[C@@H]2C(=O)N(c3ccccc3)C(=O)[C@@H]21 | 107% |
| Cc1c(C(N)=O)sc2c1c(=O)n(Cc1ccccc1)c1nnc(SCC(=O)Nc3ccc(Cl)cc3)n21 | -6.06% (active) |
| O=C1OC(c2ccc(-c3ccccc3)cc2)=C/C1=C/c1cccs1 | 101% |
| Oc1ccccc1/C=N\Nc1ccccc1 | 65.6% |
| CCCCn1c(Cc2ccc(Cl)cc2)nc2cc(OC)c(OC)cc2c1=O | 91.2% |
| Cn1[nH]cc(/C=N/C(N)=O)c1=O | 111% |
| Cc1[nH]n(C(N)=S)c(=O)c1N=Nc1ccc(F)c(Cl)c1 | 92.1% |
| CCSc1nnc2n(Cc3ccccc3)c(=O)c3c(C)c(C(N)=O)sc3n12 | 101% |
| Cc1cc(C)c(OC(=O)CSc2nc3ccccc3c(=O)n2CCc2ccccc2)cc1C | 104% |
| NC(=O)SCC(=O)Nc1ccccc1-c1ccccc1 | 116% |
| Cc1nn(-c2ccc(Cl)cc2)c2nc3c(nc12)C(=O)C(=O)c1ccccc1-3 | 72.1% |
| O=C(c1ccccc1)c1ccccc1Cl | 105% |
| COc1cc(OC)c2sc(-c3ccc(-n4cncc4-c4ccc(N)cc4)cc3)nc2c1 | 110% |
| O=C(CSc1nc2c(n1Nc1ccccc1)-c1ccccc1SC2)Nc1nc(-c2ccc(Cl)cc2)cs1 | 62.3% |
| CN=C(NC)N/N=C(C)\C=N\NC(=NC)NC | 100% |
| OC(Cc1cccnc1)c1ccccc1 (stereo unspecified) | 105% |
| N#Cc1c(N2CCOCC2)nc2sc3cc(Cl)ccc3n2c1=N | 90.2% |

— PubChem BioAssay (NCI)
